Bioassay records as filed in PubChem.
ANO1 activ – activators or potentiators of mouse TMEM16A chloride channel; Q8BHY3; HEK293 TMEM16A/YFP-H148Q/I152L, iodide quench fluorescence; hits give low values; B-score at 10 µM; actives 0.3% (n = 340,000); AID 623877;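 active = fluorescence-ratio B-score plate-corrected deviation score at least 3 library SD below zero, with starting fluorescence score within 5 deviations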;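 also: channel opened by trigger with iodide after compound preincubation; score built on the fluorescence ratio of max minus min over baseline; more negative score means more quench and so TMEM16A activation or potentiation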
PHOSPHO1 inh – inhibitors of human PHOSPHO1 phosphatase | Q8TCT1 | recombinant PHOSPHO1, absorbance phosphatase assay | inhibition, % at 13.3 µM | actives 1.1% (n = 290,000) | AID 1565; in the data active = inhibition above about 60%
Target sequence (Q8TCT1 whole entry, looked up): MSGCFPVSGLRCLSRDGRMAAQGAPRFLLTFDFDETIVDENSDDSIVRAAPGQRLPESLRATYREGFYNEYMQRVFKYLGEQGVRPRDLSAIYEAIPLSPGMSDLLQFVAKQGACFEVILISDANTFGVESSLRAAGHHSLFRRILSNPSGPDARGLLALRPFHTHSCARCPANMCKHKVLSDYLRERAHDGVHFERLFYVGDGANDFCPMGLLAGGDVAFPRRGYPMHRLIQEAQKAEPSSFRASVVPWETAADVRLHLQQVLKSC
ANO1 block – mouse TMEM16A channel inhibition, primary screen; Q8BHY3; HEK293 TMEM16A/YFP iodide influx fluorescence, ionomycin; normalized B-score (activity score, 25-100; higher = stronger inhibition) at 10 µM; actives 1.2% (n = 310,000);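 active = ratio plate-corrected score three or more library SD toward inhibition, starting fluorescence score within five deviations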;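 also: score derived from kinetic fluorescence span divided by baseline fluorescence per well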
CHT block – inhibits the human high affinity choline transporter. CHT-expressing cells, membrane potential dye, choline response; hits give low values. Q9GZV3. B-score at 10 µM. actives 0.86% (n = 310,000). AID 488975;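 active = B-score over 3 SD under the library average, and starting fluorescence ratio not unusually high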;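 also: choline stimulus applied at its EC90 after an EC20 pre-addition; B-score computed on integrated fluorescence ratio after choline addition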
HDAC3 inh – inhibitors of human histone deacetylase 3; O15379; recombinant HDAC3, fluorogenic peptide/trypsin coupled, fluorescence; inhibition, % at 8.3 µM; actives 0.15% (n = 320,000); in the data active = inhibition above about 26%, passing the limit was not always enough
CHT PAM – human CHT allosteric activation; B-score at 10 µM; actives 0.49% (n = 310,000); CHT-expressing cells, membrane potential dye, choline EC20; hits give high values; LV-AA mutant CHT in HEK293 cells; AID 488977;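 active = initial fluorescence not abnormally high and integrated response B-score, plate-corrected, over 3 SD above library mean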
Numbers stand for hits; . = inactive; / = no result given. Hits are enriched below; roughly 3.2% of the tested compounds scored in any of these assays.

SMILES	ANO1 activ	PHOSPHO1 inh	ANO1 block	CHT block	HDAC3 inh	CHT PAM
C=CCNC(=O)CN1CCC(NC(=O)c2ccco2)CC1	.	.	.	.	.	.
O=C(CNC(=O)c1ccccc1)NCC(=O)OCc1ccccc1Cl	.	60	.	.	.	.
Cc1cccc(C)c1NC(=O)CNC(=O)COC(=O)c1ccc(Cl)s1	.	/	/	/	.	/
Cc1cc(C(C)(C)CC(C)(C)C)ccc1OCCOCC[N+](C)(C)Cc1ccccc1	.	/	100	.	.	.
COc1ccc(C(=O)c2nccc3cc(OC)c(OC)cc23)cc1OC	.	/	/	/	.	/
COC(=O)C1CCN(Cc2ccc(OCCCN3CCN(c4ccc([N+](=O)[O-])cc4)CC3)cc2)CC1	.	.	25	.	.	.
Cc1cccc(N2C(=O)CCC2=O)c1	.	.	.	.	.	.
c1cncc(-c2nn3c(Cn4cnc5ccccc54)nnc3s2)c1	.	69.2	.	.	.	.
Cc1cc(C)cc(N(C(C)C(=O)NC2CCCC2)S(C)(=O)=O)c1 (stereo not drawn)	.	.	.	.	.	.
Cc1ccc(C2CC(=O)N3CN(c4ccc(Br)cc4)CSC3=C2C#N)o1 (stereo not drawn)	.	92.8	.	.	.	.
CCC(C)(C)c1ccc(OCCCC[n+]2ccc(C)cc2)c(C(C)(C)CC)c1	/	.	100	.	34	.
CC(C)CCNC(=O)CNC(=S)N(CCCN1CCOCC1)Cc1cccs1	.	.	.	.	.	.
NC(=Nc1ccccc1)Nc1ccccc1	-14.1	/	.	.	.	.
Cn1c(=O)n(C)c2cc([N+](=O)[O-])c(N3CCN(C(=O)c4ccc(F)cc4)CC3)cc21	.	60	.	.	.	.
CCOc1ccccc1NC(=O)CC1SC(=N)N(c2ccccc2)C1=O (stereo not drawn)	/	.	.	.	.	.
O=C(Cn1ncc2ccccc21)N1CCc2ccccc21	.	.	.	.	.	.
Cc1cc(N2CCCC2)nc2ccc(NC(=S)NCCCN3CCC(C)CC3)cc12	.	.	.	-7.9	.	.
CCOC(=O)N1CCN(S(=O)(=O)c2ccc(C(=O)N(CCCN(C)C)c3nc4ccc(CC)cc4s3)cc2)CC1	.	.	.	.	/	.
Cc1ccc(NC(=O)CN2C(=O)S/C(=C\c3cccn3-c3cccc(C(=O)O)c3)C2=O)c(C)c1	.	102.3	.	.	.	.
CS(=O)(=O)NCCNc1ncc(C(F)(F)F)cc1Cl	.	.	.	.	.	.
COc1ccc(C(=O)OCN2C(=O)c3ccccc3C2=O)cc1	.	.	.	.	.	.
Cn1c(N)c(C(=O)Nc2ccccc2F)sc1=S	.	.	.	.	.	.
CCCC(=O)O[C@]1(C(=O)COC(C)=O)CC[C@H]2[C@@H]3C[C@H](F)C4=CC(=O)C=C[C@]4(C)[C@@]3(F)[C@@H](O)C[C@@]21C	.	.	.	-5	.	.
CCCCc1ccc(NC(=O)CSc2nnc(C)c(=O)n2N)cc1	.	63	.	.	.	.
O=C(O)c1ccc(Sc2nnnn2-c2ccccc2)c([N+](=O)[O-])c1	.	.	.	.	.	.
SMILES	ANO1 activ	PHOSPHO1 inh	ANO1 block	CHT block	HDAC3 inh	CHT PAM
O=C1C(NS(=O)(=O)c2cccs2)=C(N2CCN(c3ccccc3)CC2)C(=O)c2ccccc21	.	76	.	.	.	.
CC(C)c1cc(-c2cc(C(=O)NCc3ccccc3)on2)nc(NCC2CC2)n1	-6.6	.	100	.	.	.
O=C(NN1C(=O)/C(=C/c2ccc(O)cc2)SC1=S)c1cccc(O)c1	.	.	.	-9.4	.	.
Cn1c(=O)c(=O)n(C)c2cc(N3CCOCC3)c(NS(=O)(=O)c3ccc([N+](=O)[O-])cc3)cc21	.	.	.	.	.	.
CCC1CCCCN1C(=O)c1cccc(S(=O)(=O)Nc2cc(C(F)(F)F)ccc2Cl)c1 (stereo not drawn)	.	.	25	.	.	.
COc1ccccc1CCC(=O)OCC(=O)Nc1ccc(S(N)(=O)=O)cc1	.	.	.	.	.	.
O=C(N/N=C/c1ccc(-c2ccc(S(=O)(=O)Nc3ncccn3)cc2)o1)c1cc2ccccc2cc1O	.	.	100	.	.	.
CCOC(=O)c1c(CN2CCCCC2)n(C)c2cc(Br)c(O)c(CN(C)C)c12	.	.	.	.	.	11
O=C(CSc1nc2ccccc2n1CC(=O)NCc1ccccc1)NCc1ccco1	.	69	.	.	.	.
CCOC(=O)c1csc(NC(=O)CSc2nnnn2-c2cccc(OC)c2)n1	.	.	.	.	.	.
CC(=O)c1c(C)n(CC(=O)NCc2ccco2)c2ccccc12	.	69	.	.	.	.
CCOc1ccc(/C=N/NC(=O)Cc2csc(Nc3cccc(C(F)(F)F)c3)n2)c(OCC)c1	.	.	.	.	36	.
CCOC(=O)N1CCN(C(=O)Nc2sc3nc4n(c(=O)c3c2C)CCC(C)CC4)CC1 (stereo not drawn)	.	74	.	.	.	.
COc1ccc(CCCc2nnc(SCC(=O)Nc3ccc(C)c(C)c3)o2)cc1	.	85	.	.	.	.
CC(=O)N1CCc2cc(S(=O)(=O)CCC(=O)NCCc3ccc(Cl)cc3)ccc21	.	64.9	.	.	.	.
COc1ccc(-c2nc(CN3CCN(c4ccccc4OC)CC3)c(C)o2)cc1	.	.	.	.	.	.
COc1ccc(S(=O)(=O)N2CCOCC2)cc1NC(=O)CN1CCCc2ccccc21	.	/	/	/	.	/
CCn1cc(C(=O)O)c(=O)c2cc(F)c(N3CCN(C)CC3)cc21	.	.	.	.	.	6.4
O=C(NCc1ccc(Cl)cc1)c1ccc(CNc2c(N3CCOCC3)c(=O)c2=O)cc1	.	.	.	.	.	.
S=c1[nH]c(-c2ccccc2)cn1/N=C/c1ccncc1	.	69.9	.	.	.	.
O=C(Nc1ccc(F)cc1F)N1CCN(CCc2ccccc2)CC1	.	68	.	.	.	.
FC(F)(F)c1ccc(N/N=C/c2cccnc2)nc1	.	.	.	.	.	.
O=C(COC(=O)CSc1ccc(F)cc1)NCCCc1ccccc1	.	/	.	.	.	.
Cn1c(COc2ccccc2)nnc1SCC(=O)Nc1ccc2c(c1)OCO2	.	61	.	.	.	.
CSc1ncccc1C(=O)OCC(=O)c1ccccc1Br	-23	.	.	.	.	.
O=C(CSCc1cccc(Cl)c1)NCc1ccc2c(c1)OCO2	.	.	.	.	.	.
COc1ccc(C=NNC(=O)CCCC(=O)NN=Cc2ccc(OC)c(O)c2)cc1O	.	/	/	/	/	/
COC(=O)Cn1c(CN2CCC(Cc3ccccc3)CC2)nc2c1c(=O)n(C)c(=O)n2C	.	.	25	.	.	.
